Most compounds without a hit are left out; they make up all but 6.7% or so of the library.
Anthrax LF inh2: Bacillus anthracis LF protease inhibitors, primary screen, biochemical, multiplex microsphere, MLPCN library | actives 0.12% (n = 360,000) | inhibition, % at 10 µM | AID 588501, 2011 | Lethal factor (Bacillus anthracis), P15917 | multiplex microsphere protease cleavage assay
BoNT A protease: BoNT/A light chain protease inhibitors, primary screen, biochemical, flow cytometry, MLPCN library; actives 0.17% (n = 360,000); multiplex microsphere protease substrate cleavage; Botulinum neurotoxin type A light chain protease (Clostridium botulinum A str. ATCC 3502); inhibition, % at 10 µM
BoNT F protease: BoNT/F light chain protease inhibitors, primary screen, biochemical, flow cytometry, MLPCN library; Multiplex microsphere protease cleavage assay; inhibition, % at 10 µM; actives 0.22% (n = 360,000); AID 588497, 2011; in the data active = inhibition above about 35%, passing the limit was not always enough; inconclusive = no clear call, values can overlap the other calls
Bead autofluor: flagged as autofluorescent in microsphere protease counterscreen; compound autofluorescence counterscreen, microsphere flow cytometry; stronger effect = higher value; fluorescence intensity (concentration not given with the values); actives 3.1% (n = 360,000); in the data active = fluorescence intensity above about 16000; inconclusive = no clear call, values can overlap the other calls
FBA Mtb inh: Mtb FBA enzyme inhibitors, primary screen, biochemical, fluorescence, strain H37Rv; Fructose-bisphosphate aldolase (Mycobacterium tuberculosis (strain ATCC 25618 / H37Rv)), …; purified M. tuberculosis FBA, fluorescence read-out; inhibition, % at 1 µM; actives 2.3% (n = 360,000); AID 588726, 2011; in the data active = inhibition above about 27%
Target sequence (P9WQA3 whole entry, looked up): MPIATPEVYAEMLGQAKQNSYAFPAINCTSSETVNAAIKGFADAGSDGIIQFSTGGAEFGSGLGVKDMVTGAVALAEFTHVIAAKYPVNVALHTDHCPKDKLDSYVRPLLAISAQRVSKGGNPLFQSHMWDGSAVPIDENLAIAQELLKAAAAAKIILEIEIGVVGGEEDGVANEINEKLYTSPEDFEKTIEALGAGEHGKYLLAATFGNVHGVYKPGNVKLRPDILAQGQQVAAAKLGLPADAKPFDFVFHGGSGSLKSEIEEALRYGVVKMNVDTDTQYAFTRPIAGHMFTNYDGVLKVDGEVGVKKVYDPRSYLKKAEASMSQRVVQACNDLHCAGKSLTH
GDH-TPI inh: GDH-TPI coupling enzyme inhibitors, primary screen, artefact control for M. tuberculosis FBA inhibitor project, biochemical, absorbance, full deck; actives 1.2% (n = 360,000); inhibition, % at 4.8 µM; GDH-TPI coupled enzyme counterscreen, NADH absorbance; in the data active = inhibition above about 30%
Large screens that a line does not name were inactive. Rule as the data show it, unless noted: active = inhibition above about 30%; inconclusive = no clear call, values can overlap the other calls; inactive = below that.

O=C1CCCCC(=O)N(c2ccccc2)c2ccccc21	Bead autofluor 16379
CC(C)(C)c1ccc(Oc2ccc(NC(=O)c3ccco3)cn2)cc1	none
CCCCCCn1c(N)c(C(=O)NCCN2CCOCC2)c2nc3ccccc3nc21	FBA Mtb inh 50
CN1CCN(CC(=O)Nc2c(C(=O)C3CC3)oc3ccccc23)CC1	Bead autofluor 22556
CCC1(C)Cc2c(C#N)c(N)sc(=S)c2CO1 (stereo not drawn)	Anthrax LF inh2 41, BoNT A protease 75
CCS(=O)(=O)N1Cc2ccccc2CC1C(=O)Nc1cccc(C)c1 (stereo not drawn)	none
O=C(Cc1ccccc1)Nc1nnc(-c2ccco2)o1	none
Cc1nnc(SCC(=O)NC2CCCCCC2)n1C	none
C=C1CC(C(=O)N/N=C/c2ccc(O)cc2)C1	none
Cc1nc2c(C)cccc2cc1C(=O)N/N=C/c1ccc(N(C)C)cc1	GDH-TPI inh 51
Oc1ccc(C=NNc2nc3ccccc3s2)c(O)c1	GDH-TPI inh 32
Cc1cc(NC(=O)Cn2cc(C(F)(F)F)cc(Cl)c2=O)no1	BoNT A protease inconclusive, Bead autofluor 21524
CCN1CCN(c2nc(N)c([N+](=O)[O-])c(Nc3cccc(C)c3)n2)CC1	GDH-TPI inh 34.9
Cc1ccc(S(=O)(=O)N(C)Cc2cc3ccccc3[nH]c2=O)cc1	Bead autofluor 22031
COc1ccc(/C=C2\SC(=O)N(CC(=O)NC3CCS(=O)(=O)C3)C2=O)cc1 (stereo not drawn)	GDH-TPI inh 39
O=C(CN1CCN(C(=O)c2c(F)cccc2F)CC1)Nc1ccccc1F	none
Cc1ccc(N=Cc2nc(/C=C/c3cccc([N+](=O)[O-])c3)oc2O)cc1	BoNT A protease inconclusive, Bead autofluor 22530
COC(=O)COc1cc(=O)oc2ccc(NS(=O)(=O)c3ccccc3)cc12	none
CCC(=O)Nc1ccc2c(c1)ncn2-c1ccccc1	Bead autofluor 21985
O=[N+]([O-])c1ccc(NCCCO)c(S(=O)(=O)N2CCOCC2)c1	GDH-TPI inh 40.2
O=c1oc2ccccc2cc1-c1csc(Cc2nc(-c3ccc(Br)cc3)cs2)n1	BoNT A protease inconclusive, Bead autofluor 16508
Cc1cccc(C(=O)NCCN2CCCC2)c1	Bead autofluor 20070
Cc1nn(CC(=O)NC2CCC(C)CC2)c(=O)c(C#N)c1C (stereo not drawn)	BoNT F protease inconclusive
Cc1cc(C)cc(NC(=O)CN2CCN(c3ncccn3)CC2)c1	Bead autofluor 22652
COc1ccccc1Cc1nc(-c2ccncc2)no1	none
COc1cccc(CNC(=O)CNC(=S)N(Cc2ccccc2)Cc2ccccc2F)c1	none
O=C(c1cc(COc2ccc(F)cc2Cl)on1)N1CCC(c2ccncc2)CC1	none
N#Cc1ccc(C(=O)Nc2ccc(N3CCN(C(=O)c4ccco4)CC3)cc2)c(F)c1	Bead autofluor 24354
Cc1cccc2sc(NC(=O)CSc3nc4ccccc4o3)nc12	none (no result: Anthrax LF inh2, BoNT A protease, BoNT F protease, Bead autofluor)
O=C(N/N=C\c1ccc(S(=O)(=O)O)o1)c1ccc2c(c1)OCO2	GDH-TPI inh 41
N#CCSc1ccsc1C(=O)Nc1ccc(F)cc1	Bead autofluor 16375
CCCCNC(=O)C(=O)N/N=C/c1cccc(Br)c1	none
c1ccc(-c2ccc3[nH]ccc3c2)cc1	none
COc1cccc(-n2c(C)nn(C)c2=O)c1	none
COc1ccc(/C=C/C(=O)Nc2cc(C)on2)cc1	none
NC(=O)NC(CC(=O)NCCc1ccc(S(N)(=O)=O)cc1)c1ccccc1Cl (stereo not drawn)	Bead autofluor inconclusive
CC(=NCc1cccnc1)c1c(O)n(-c2ccccc2)c(=O)[nH]c1=O	Bead autofluor 20066
O=Cc1cn(CC(O)Cn2cc(C=O)c3ccccc32)c2ccccc12	none
COC(=O)C1CN(C(=O)COc2cc(C)cc(C)c2)c2ccccc2O1 (stereo not drawn)	none
Cc1ccc(C)c(NC(=S)NNC(=O)c2csc3c2CCCC3)c1	Bead autofluor 16276
CN1CCN(c2ccc(NC(=O)c3cc([N+](=O)[O-])ccc3N3CCOCC3)cc2)CC1	none
Cc1cc(C(=O)CSc2nn3c(=O)c(C(C)(C)C)nnc3s2)c(C)n1-c1ccc(F)cc1	none
O=C1NC(=O)C2(CCCCCCCCCCC2)N1	none
CC(=O)Oc1ccc(-c2cccc(C(=O)NCCO)c2)cc1	none
COc1ccc(-c2cn3nc(SCC(=O)NCC4CCCO4)ccc3n2)cc1 (stereo not drawn)	FBA Mtb inh 128.2
CCOC(=O)C(Cc1ccccc1)NC(=O)Cn1nnc(-c2ccccc2)n1 (stereo not drawn)	Bead autofluor 20857
O=C1OC(C(=O)NCc2ccccc2)Cc2ccccc21 (stereo not drawn)	none
O=C(NC1CC1)C1CCN(C2CCN(C(=O)Cc3ccc(F)cc3)CC2)CC1	none
CCCN1CCN(CCCNC(=O)c2cc3c(s2)-c2ccccc2OC3)CC1	FBA Mtb inh active
O=C1CC2(CCN(C(=O)COc3ccccc3)CC2)Oc2ccccc21	none
c1ccc(-c2ccc(-c3ccncn3)cc2)cc1	FBA Mtb inh 116.6
CCCN(CCC)CCCNC(=O)c1cc2cc3ccc(Cl)cc3nc2o1	none
CC1CCC(C(=O)c2c(O)c3ccccc3oc2=O)CC1 (stereo not drawn)	Bead autofluor 20872
COc1ccc2oc(C(=O)OCC(=O)N3CCN(c4ccccc4)CC3)c(C)c2c1	Bead autofluor inconclusive
Cc1cc(C)cc(NC(=O)CSCc2cc(=O)n3ccsc3n2)c1	none
O=C(C1CCN(S(=O)(=O)c2cccs2)CC1)N1CCN(c2ccccc2)CC1	Bead autofluor 16746
CN(C)CCNC(=O)c1ccccc1-c1cc2ccccc2c(=O)o1	none
O=S(=O)(Nc1cccc(-c2ccc(N3CCCCCC3)nn2)c1)c1ccccc1F	none
CCOC(=O)N1CCN(CC(=O)N2c3ccccc3CC2C)CC1 (stereo not drawn)	Bead autofluor 25433
Cc1ccc(C)n1-c1ccc(C(=O)NCc2cccnc2)cc1	FBA Mtb inh 31
O=C(Nc1cccc2ccccc12)c1nn(C23CC4CC(CC(C4)C2)C3)cc1[N+](=O)[O-]	Bead autofluor 24019
CCOc1ccc(-c2nnn(CC(=O)NCc3ccco3)n2)cc1	BoNT A protease inconclusive, Bead autofluor 19976
OC(CNCc1ccc2c(c1)OCO2)COc1ccc(F)cc1 (stereo not drawn)	none
COC(=O)CC1COc2ccccc2N1S(=O)(=O)c1ccc(OC)cc1 (stereo not drawn)	none
C=CCNC(=O)C1CCN(c2cc(C)nc(-c3ccccc3)n2)CC1	none
CC1Oc2ccccc2N(Cc2ccccc2Cl)C1=O (stereo not drawn)	Bead autofluor 23481
CC(=O)Nc1ccc(S(=O)(=O)Nc2ccc3[nH]c(=O)[nH]c3c2)cc1	none

Screening data deposited in PubChem by several laboratories.
